Laboratory results from PubChem BioAssay (EPA / NIEHS).
Where “and” joins values, the source holds several entries; their conditions need not be identical. Equal entries are not always repeated. Records with an inconclusive call do not appear. Where a structure was tested more than once in an assay, its records may differ in their call. Calls of active or inactive are those of the source. Rule for the calls: active = hit-call score of the fitted dose curve at least 0.9, where 1 is the maximum; inconclusive = response in the unintended direction; inactive = score below 0.9.

Experiments:
[1] = target: bovine Estrogen Receptor (ER), ESR1 (gene 407238) (UniProt P49884); test: NVS_NR_bER: NovaScreen (NVS) Nuclear Receptor Binding Assay for bovine Estrogen Receptor (ER) (AID 2283345);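 note: actives lower the bound radioligand count which means they displace the ER ligand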
Chain of bovine Estrogen Receptor (ER), ESR1 (gene 407238) (P49884 whole entry, looked up): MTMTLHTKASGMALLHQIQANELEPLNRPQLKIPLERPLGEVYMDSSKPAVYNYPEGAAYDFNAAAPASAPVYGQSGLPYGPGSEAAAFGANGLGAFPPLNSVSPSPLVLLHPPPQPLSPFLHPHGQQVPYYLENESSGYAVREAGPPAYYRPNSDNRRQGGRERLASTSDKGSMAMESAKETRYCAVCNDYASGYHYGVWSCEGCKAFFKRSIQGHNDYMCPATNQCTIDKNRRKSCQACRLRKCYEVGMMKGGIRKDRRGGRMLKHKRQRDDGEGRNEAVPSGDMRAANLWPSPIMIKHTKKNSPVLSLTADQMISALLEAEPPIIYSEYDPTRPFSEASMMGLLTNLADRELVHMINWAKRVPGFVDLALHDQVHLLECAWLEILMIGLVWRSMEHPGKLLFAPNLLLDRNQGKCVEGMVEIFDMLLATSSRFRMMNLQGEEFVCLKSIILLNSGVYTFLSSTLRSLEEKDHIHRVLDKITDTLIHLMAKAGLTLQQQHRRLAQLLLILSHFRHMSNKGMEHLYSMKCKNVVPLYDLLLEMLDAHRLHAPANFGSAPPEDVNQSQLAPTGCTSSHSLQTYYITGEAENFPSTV
How it was run: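 Cell-free radioligand binding with receptor from bovine uterine membranes, read by scintillation counting 18 h after dosing. Loss of specific binding was scored against DMSO; primary screen at 25 uM in duplicate, actives then run as concentration series.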

[2] = target: Estrogen receptor (Homo sapiens) (UniProt P03372); test: NVS_NR_hER: NovaScreen (NVS) Nuclear Receptor Binding Assay for human Estrogen Receptor (ER) (AID 2283348)
Chain of Estrogen receptor (Homo sapiens) (P03372 whole entry, looked up): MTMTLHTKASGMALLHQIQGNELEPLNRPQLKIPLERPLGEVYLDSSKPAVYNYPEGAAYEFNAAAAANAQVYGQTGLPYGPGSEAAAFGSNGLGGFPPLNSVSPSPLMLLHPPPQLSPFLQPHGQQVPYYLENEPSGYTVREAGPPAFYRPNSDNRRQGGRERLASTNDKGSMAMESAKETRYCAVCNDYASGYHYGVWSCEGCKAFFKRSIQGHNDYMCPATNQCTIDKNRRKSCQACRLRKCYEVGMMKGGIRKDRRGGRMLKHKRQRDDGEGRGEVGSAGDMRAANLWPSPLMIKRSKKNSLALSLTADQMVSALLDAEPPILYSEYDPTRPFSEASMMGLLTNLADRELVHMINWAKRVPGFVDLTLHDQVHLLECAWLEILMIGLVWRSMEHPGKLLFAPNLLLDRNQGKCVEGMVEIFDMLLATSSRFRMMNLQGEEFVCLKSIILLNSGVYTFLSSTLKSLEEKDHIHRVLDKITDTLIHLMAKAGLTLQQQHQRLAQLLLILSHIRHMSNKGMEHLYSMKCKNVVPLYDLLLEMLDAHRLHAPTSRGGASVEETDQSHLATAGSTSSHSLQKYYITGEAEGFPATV
How it was run: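 MCF7-derived receptor extract, radiolabelled ligand, competitive displacement. Read: scintillation counts at 18 h. DMSO = negative control/baseline. Primary 25 uM duplicate; follow-up concentration–response.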

[3] = target: T1, Estrogen receptor (Homo sapiens) + Estrogen receptor beta (Homo sapiens) (UniProt P03372+Q92731); test: OT_ER_ERaERb_0480: Odyssey Thera (OT) 8-hour HEK293T Protein-Complementation Assay for Estrogen Receptor-alpha/-beta Heterodimer (AID 2283352)
T1 sequence (P03372 whole entry, looked up, the tested form may be a part): as the sequence (P03372 whole entry, looked up) above
T1 sequence (Q92731 whole entry, looked up, the tested form may be a part): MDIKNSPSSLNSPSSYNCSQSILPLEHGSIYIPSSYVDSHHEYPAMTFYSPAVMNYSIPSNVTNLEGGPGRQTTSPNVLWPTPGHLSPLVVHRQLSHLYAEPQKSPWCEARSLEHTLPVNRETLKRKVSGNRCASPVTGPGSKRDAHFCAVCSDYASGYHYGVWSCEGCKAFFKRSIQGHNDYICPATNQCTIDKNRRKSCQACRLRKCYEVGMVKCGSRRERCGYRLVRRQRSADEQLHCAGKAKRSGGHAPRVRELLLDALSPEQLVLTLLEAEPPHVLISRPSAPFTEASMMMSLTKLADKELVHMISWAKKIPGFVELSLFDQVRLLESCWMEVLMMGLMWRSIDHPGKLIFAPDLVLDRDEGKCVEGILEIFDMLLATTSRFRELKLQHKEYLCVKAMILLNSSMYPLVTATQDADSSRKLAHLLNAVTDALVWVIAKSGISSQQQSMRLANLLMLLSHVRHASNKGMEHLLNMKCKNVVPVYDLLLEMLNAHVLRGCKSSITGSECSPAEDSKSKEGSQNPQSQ
How it was run: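 Fluorescence increase from reconstituted reporter fragments, quantified by laser scanning cytometer, reflects ER-alpha/ER-beta heterodimer formation in human HEK293T cells. Exposure 8 h; positive-direction fitting against DMSO vehicle.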

[4] = target: T1, Estrogen receptor (Homo sapiens) + Estrogen receptor beta (Homo sapiens); test: OT_ER_ERaERb_1440: Odyssey Thera (OT) 24-hour HEK293T Protein-Complementation Assay for Estrogen Receptor-alpha/-beta Homodimer (AID 2283356);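 note: heteromer of ER alpha and ER beta binding domains; hits raise reporter fluorescence and both agonists and antagonists give an increase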
How it was run: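 Fragment complementation between ER alpha (310-547) and ER beta (263-489) ligand-binding domains in HEK293T cells; signal read 24 h post-dosing by laser scanning cytometer. Gain of fluorescence relative to DMSO fitted.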

[5] = target: Estrogen receptor beta (Homo sapiens) (UniProt Q92731); test: OT_ER_ERbERb_0480: Odyssey Thera (OT) 8-hour HEK293T Protein-Complementation Assay for Estrogen Receptor-beta/-beta Homodimer (AID 2283357);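 note: active means signal gain over DMSO baseline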
Chain of Estrogen receptor beta (Homo sapiens) (Q92731 whole entry, looked up, the tested form may be a part): as above
How it was run: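 Homodimerization of ER-beta LBD measured by protein-fragment complementation in HEK293T; 8 h dosing; fixed, Draq5 counterstain; fluorescence intensity gain over DMSO baseline, positive fitting direction; laser scanning cytometry.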

[6] = target: human Constitutive Androstane Receptor (CAR), NR1I3 (gene 9970) (UniProt Q14994); test: NVS_NR_hCAR_Antagonist: NovaScreen (NVS) Nuclear Receptor Binding Assay for human Constitutive Androstane Receptor Antagonism (CAR) (AID 2283344)
Chain of human Constitutive Androstane Receptor (CAR), NR1I3 (gene 9970) (Q14994 whole entry, looked up): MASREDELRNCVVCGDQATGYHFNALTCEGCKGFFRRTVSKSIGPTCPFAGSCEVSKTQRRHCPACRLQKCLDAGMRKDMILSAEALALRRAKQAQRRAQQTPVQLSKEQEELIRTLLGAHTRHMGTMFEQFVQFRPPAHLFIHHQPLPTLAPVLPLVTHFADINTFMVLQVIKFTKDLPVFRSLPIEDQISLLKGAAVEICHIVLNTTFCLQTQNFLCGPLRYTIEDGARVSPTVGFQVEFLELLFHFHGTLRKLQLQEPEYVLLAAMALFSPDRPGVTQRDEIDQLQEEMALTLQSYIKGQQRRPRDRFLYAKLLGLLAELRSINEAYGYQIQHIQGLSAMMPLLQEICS
How it was run: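 Single 25 uM duplicate primary screen, with concentration-series follow-up on actives. Cell-free binding format run in antagonist mode, TR-FRET signal taken 1 h post-dose; activity is signal loss relative to DMSO.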

[7] = target: Retinoic acid receptor alpha (Homo sapiens) (UniProt P10276); test: NVS_NR_hRAR_Antagonist: NovaScreen (NVS) Nuclear Receptor Binding Assay for human Retinoic Acid Alpha Receptor Antagonism (RAR) (AID 2283358)
Chain of Retinoic acid receptor alpha (Homo sapiens) (P10276 whole entry, looked up): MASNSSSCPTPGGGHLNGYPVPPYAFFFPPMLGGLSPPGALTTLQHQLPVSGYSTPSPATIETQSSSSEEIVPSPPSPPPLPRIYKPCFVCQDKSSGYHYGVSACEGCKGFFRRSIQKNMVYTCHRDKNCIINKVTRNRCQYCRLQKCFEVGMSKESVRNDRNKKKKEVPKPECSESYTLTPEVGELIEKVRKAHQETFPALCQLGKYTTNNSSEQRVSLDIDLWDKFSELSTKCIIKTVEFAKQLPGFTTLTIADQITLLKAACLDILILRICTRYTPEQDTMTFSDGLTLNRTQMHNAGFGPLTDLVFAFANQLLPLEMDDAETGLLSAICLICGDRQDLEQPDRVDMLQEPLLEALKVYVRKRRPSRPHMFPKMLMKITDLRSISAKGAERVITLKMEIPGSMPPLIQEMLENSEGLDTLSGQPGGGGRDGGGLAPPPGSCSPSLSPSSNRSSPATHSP
How it was run: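 Read-out: time-resolved FRET binding signal, 2 h post-dose, cell-free extracted protein. Antagonism scored as signal loss versus DMSO negative control. Primary single-concentration screen at 25 uM in duplicate; concentration series for actives.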

[8] = target: rat Mineralocorticoid Receptor (MR), Nr3c2 (gene 25672) (UniProt P22199); test: NVS_NR_rMR: NovaScreen (NVS) Nuclear Receptor Binding Assay for rat Mineralocorticoid Receptor (MR) (AID 2283355)
Chain of rat Mineralocorticoid Receptor (MR), Nr3c2 (gene 25672) (P22199 whole entry, looked up): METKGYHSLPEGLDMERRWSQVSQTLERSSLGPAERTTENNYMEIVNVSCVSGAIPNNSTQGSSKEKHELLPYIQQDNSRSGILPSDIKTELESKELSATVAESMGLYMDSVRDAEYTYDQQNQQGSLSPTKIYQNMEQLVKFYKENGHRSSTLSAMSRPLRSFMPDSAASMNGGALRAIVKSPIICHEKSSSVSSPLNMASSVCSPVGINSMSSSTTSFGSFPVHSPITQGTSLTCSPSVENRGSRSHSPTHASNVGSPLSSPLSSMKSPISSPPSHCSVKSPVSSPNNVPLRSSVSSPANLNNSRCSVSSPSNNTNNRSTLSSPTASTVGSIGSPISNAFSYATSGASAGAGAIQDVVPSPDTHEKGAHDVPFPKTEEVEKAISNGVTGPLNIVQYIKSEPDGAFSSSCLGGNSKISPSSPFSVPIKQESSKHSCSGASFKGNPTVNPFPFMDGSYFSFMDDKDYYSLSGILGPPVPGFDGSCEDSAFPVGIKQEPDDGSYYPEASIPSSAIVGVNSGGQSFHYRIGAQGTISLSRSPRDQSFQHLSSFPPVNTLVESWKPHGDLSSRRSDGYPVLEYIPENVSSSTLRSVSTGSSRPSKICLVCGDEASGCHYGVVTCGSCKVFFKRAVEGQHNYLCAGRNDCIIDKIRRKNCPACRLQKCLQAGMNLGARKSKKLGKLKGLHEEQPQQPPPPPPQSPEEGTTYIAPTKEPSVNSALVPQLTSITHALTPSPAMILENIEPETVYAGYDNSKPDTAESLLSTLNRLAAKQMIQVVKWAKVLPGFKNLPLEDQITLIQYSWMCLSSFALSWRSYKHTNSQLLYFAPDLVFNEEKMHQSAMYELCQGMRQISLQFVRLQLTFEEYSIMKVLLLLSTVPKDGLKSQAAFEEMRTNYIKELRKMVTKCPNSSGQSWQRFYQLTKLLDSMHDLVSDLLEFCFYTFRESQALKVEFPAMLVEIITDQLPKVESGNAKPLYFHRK
How it was run: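 Radioligand displacement, scintillation readout; tissue source adrenalectomized rat brain supernatant. Read 24 h post-dose. Screened in duplicate at 25 uM, DMSO negative control, controls on every plate; actives re-run in concentration series.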

[9] = target: chimpanzee Androgen Receptor (AR), AR (gene 747460) (UniProt O97775); test: NVS_NR_cAR: NovaScreen (NVS) Nuclear Receptor Binding Assay for chimpanzee Androgen Receptor (AR) (AID 2283346);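 note: radioligand displacement from AR measured by scintillation counting in a cell-free assay; a loss of bound radioligand signal versus DMSO counts as binding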
How it was run: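 Radioligand binding to chimpanzee AR expressed in Sf9/Sf21 cells, cell-free, measured 72 h after dosing by lysate-based scintillation counting. Loss of signal vs DMSO; initial duplicate screen at 25 uM, actives retested in concentration series.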

[10] = target: Androgen Receptor/SRC-1 Co-activator, AR (gene 367) (UniProt P10275); test: OT_AR_ARSRC1_0960: Odyssey Thera (OT) 16-hour HEK293T Protein-Complementation Assay for Androgen Receptor/SRC-1 Co-activator (AID 2283353);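 note: actives raise the signal above DMSO so potency reflects increased AR and SRC-1 complex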
Chain of Androgen Receptor/SRC-1 Co-activator, AR (gene 367) (P10275 whole entry, looked up): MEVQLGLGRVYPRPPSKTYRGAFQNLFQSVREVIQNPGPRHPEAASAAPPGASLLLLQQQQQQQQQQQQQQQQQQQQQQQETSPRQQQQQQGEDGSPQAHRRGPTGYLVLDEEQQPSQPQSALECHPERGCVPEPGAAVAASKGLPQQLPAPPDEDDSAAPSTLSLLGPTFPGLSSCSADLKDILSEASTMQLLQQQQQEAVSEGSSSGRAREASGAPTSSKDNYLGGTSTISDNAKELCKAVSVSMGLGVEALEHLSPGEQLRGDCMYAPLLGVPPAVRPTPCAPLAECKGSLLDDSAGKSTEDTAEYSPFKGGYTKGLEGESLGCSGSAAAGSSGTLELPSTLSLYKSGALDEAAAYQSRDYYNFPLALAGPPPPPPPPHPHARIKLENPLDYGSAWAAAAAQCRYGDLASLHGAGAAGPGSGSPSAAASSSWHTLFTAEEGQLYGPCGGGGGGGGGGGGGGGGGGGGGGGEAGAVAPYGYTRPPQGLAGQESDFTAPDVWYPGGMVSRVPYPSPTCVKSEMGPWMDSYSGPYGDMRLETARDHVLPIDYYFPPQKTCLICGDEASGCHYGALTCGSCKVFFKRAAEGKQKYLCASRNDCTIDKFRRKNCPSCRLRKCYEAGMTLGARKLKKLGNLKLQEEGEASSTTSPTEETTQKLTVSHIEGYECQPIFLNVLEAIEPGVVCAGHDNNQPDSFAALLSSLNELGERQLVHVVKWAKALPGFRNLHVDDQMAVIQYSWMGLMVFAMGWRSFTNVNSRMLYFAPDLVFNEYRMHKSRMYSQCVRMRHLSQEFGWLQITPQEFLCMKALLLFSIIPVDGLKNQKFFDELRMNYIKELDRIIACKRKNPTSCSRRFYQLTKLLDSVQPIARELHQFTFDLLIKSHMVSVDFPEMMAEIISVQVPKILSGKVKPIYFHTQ
How it was run: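 Endpoint is gain-of-signal N/C fluorescence ratio in the 488 nm channel versus DMSO, from at least 400 cells per image, measured 16 h post-dosing. Cells: HEK293T stably carrying split-Venus AR/SRC-1 complementation constructs.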

[11] = target: Bile acid receptor (Homo sapiens) (UniProt Q96RI1); test: NVS_NR_hFXR_Antagonist: NovaScreen (NVS) Nuclear Receptor Binding Assay for human Farnesoid X Receptor Antagonism (FXR) (AID 2283350)
Chain of Bile acid receptor (Homo sapiens) (Q96RI1 whole entry, looked up): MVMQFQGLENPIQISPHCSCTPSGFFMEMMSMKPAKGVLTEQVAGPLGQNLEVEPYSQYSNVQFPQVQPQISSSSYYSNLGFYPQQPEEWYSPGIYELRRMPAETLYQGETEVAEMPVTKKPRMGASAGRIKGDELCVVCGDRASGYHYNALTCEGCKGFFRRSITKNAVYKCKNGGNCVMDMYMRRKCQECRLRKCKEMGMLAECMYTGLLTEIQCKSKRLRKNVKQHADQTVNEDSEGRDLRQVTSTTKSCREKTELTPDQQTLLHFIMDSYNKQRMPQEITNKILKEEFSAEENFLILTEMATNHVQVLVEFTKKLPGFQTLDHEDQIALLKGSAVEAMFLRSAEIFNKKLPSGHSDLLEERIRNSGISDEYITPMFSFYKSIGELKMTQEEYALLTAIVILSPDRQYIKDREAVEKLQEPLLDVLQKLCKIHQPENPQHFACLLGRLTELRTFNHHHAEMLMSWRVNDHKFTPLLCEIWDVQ
How it was run: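 Antagonist-format time-resolved FRET binding assay with extracted human receptor protein, read 1 hour after compound addition. Compounds first screened at 25 uM in duplicate, then actives tested in concentration series, with loss of signal relative to DMSO.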

NCBI gene 100848466 = test: NVS_NR_bPR: NovaScreen (NVS) Nuclear Receptor Binding Assay for bovine Progextron Receptor (PR) (AID 2283343)
How it was run: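 Scintillation counts of bound radioligand were read 18 hours after chemical addition to membranes extracted from bovine uterus. Displacement was scored as loss of signal relative to DMSO controls. Screening began at 25 uM in duplicate.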

PGR (gene 5241) = PGR (gene 5241) (UniProt P06401); test: NVS_NR_hPR: NovaScreen (NVS) Nuclear Receptor Binding Assay for human Progestron Receptor (PR) (AID 2283360);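 note: active means loss of bound radioligand signal versus DMSO baseline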
How it was run: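 Cell-free radioligand binding using receptor protein extracted from T47D cells, read by scintillation counting 18 hours after dosing. Loss of signal relative to DMSO baseline indicates displacement; primary screen single concentration 25 uM in duplicate, actives followed in concentration series.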

## COCCO
[1]
  outcome: inactive

## COc1c(Cl)ccc(Cl)c1C(=O)O
[1]
  outcome: inactive
[2]
  outcome: inactive
[3]
  outcome: inactive
[4]
  outcome: inactive
[5]
  outcome: inactive

## COC(=O)c1ccc(CNS(C)(=O)=O)cc1S(=O)(=O)NC(=O)Nc1nc(OC)cc(OC)n1
[6]
  outcome: inactive
[2]
  outcome: inactive
[7]
  outcome: inactive

## O=C(Nc1ccc([N+](=O)[O-])cc1Cl)c1cc(Cl)ccc1O
[3]
  outcome: inactive
[4]
  outcome: inactive
[5]
  outcome: inactive

## O=C(O)c1ccccc1
[2]
  outcome: inactive

## CCCOC(=O)c1ccc(C(=O)OCCC)nc1
[6]
  outcome: inactive
[3]
  outcome: inactive
[4]
  outcome: inactive
[5]
  outcome: inactive

## CCC(O)=C1C(=O)CC(C(=O)O)CC1=O (stereo unspecified)
[6]
  outcome: inactive

## CC(C)(C)[C@@H](O)[C@@H](Cc1ccc(Cl)cc1)n1cncn1
[8]
  outcome: inactive
[5]
  outcome: inactive

## CSC(=O)c1cccc2nnsc12
[9]
  AC50: 1.02 µM (active)
[10]
  AC50: 32.5 µM (active)

## CCSC(=O)N(CC(C)C)CC(C)C
[3]
  outcome: inactive
[10]
  outcome: inactive
[8]
  outcome: inactive
[4]
  outcome: inactive
[5]
  outcome: inactive

## COC(=O)c1ccccc1S(=O)(=O)NC(=O)Nc1nc(OC(F)F)cc(OC(F)F)n1
[11]
  outcome: inactive

## CCOC(=O)C(C)Oc1ccc(Oc2cnc3cc(Cl)ccc3n2)cc1 (stereo unspecified)
[1]
  outcome: inactive
[2]
  outcome: inactive

## c1ccc(Nc2ccccc2)cc1
NCBI gene 100848466
  outcome: inactive
[5]
  AC50: 50.8 µM (active)
PGR (gene 5241)
  outcome: inactive

## CCN(Cc1c(F)cccc1Cl)c1c([N+](=O)[O-])cc(C(F)(F)F)cc1[N+](=O)[O-]
[3]
  AC50: 7.66 µM (active)
[8]
  outcome: inactive
[4]
  AC50: 10.3 µM (active)
[5]
  outcome: inactive

## CCCCOC(=O)C(C)Oc1ccc(Oc2ccc(C(F)(F)F)cn2)cc1 (stereo unspecified)
[1]
  outcome: inactive
[3]
  outcome: inactive
[4]
  outcome: inactive
[5]
  outcome: inactive

## COC(=O)c1cccc(C)c1S(=O)(=O)NC(=O)Nc1nc(OCC(F)(F)F)nc(N(C)C)n1
[11]
  outcome: inactive

## CCOC(=O)[C@H](C)Oc1ccc(Oc2nc3ccc(Cl)cc3o2)cc1
[6]
  AC50: 182 nM (active)

## CCOC(=O)NCCOc1ccc(Oc2ccccc2)cc1
[6]
  outcome: inactive

## O=C(c1ccccc1)C1CCCCC1
[1]
  outcome: inactive
[2]
  outcome: inactive
[10]
  outcome: inactive

## COC(=O)c1ccc(I)cc1S(=O)(=O)NC(=O)Nc1nc(C)nc(OC)n1
[8]
  outcome: inactive
[5]
  outcome: inactive

## CCOC(=O)C(C)Oc1ccc(Oc2nc3ccc(Cl)cc3o2)cc1 (stereo unspecified)
[10]
  outcome: inactive
[5]
  outcome: inactive

## CCOC(=O)c1ccc(O)cc1
[1]
  outcome: inactive
[9]
  outcome: inactive
[2]
  AC50: 10.5 µM (active) and 4.61 µM (active)
  outcome: inactive
[3]
  AC50: 30.6 µM (active) and 27.1 µM (active) and 28 µM (active)
  outcome: inactive
[4]
  AC50: 32.2 µM (active) and 26.9 µM (active) and 26.8 µM (active)
  outcome: inactive
[5]
  AC50: 27.8 µM (active) and 33.1 µM (active) and 31.7 µM (active)
  outcome: inactive

## CCC(C)OC(=O)N1CCCCC1CCO (stereo unspecified)
[5]
  outcome: inactive

## CCCN(CCC)c1c([N+](=O)[O-])cc(C(F)(F)F)c(N)c1[N+](=O)[O-]
[3]
  AC50: 0.428 µM (active)
[4]
  outcome: inactive
[5]
  outcome: inactive
[7]
  outcome: inactive
